In PubChem BioAssay:
Several values for one entry are separate records, joined by “and”; a condition that tells them apart may be missing. Equal entries are not always repeated. Activity calls are given as the source filed them. Unless noted, the rule behind the calls is not given here.

Columns and labels:
[1] = HepG2 liver cancer cell viability effects, profiling panel, resazurin fluorescence, 24 h, PK04 Diversity Set (AID 1172); details: higher = more signal; note: test concentration not given here
[2] = basal S. cerevisiae growth modulation, no modifier, primary screen, OD600, strain BY4716, 24 h, basal condition (AID 1173); details: OD600, 24 h, higher = more signal, called active from +8 up or from −8 down
[3] = MM1S myeloma cell viability, profiling panel, resazurin fluorescence, basal, 24 h, PK04 Diversity Set (AID 1174); details: higher = more signal, called active from +8 up or from −8 down;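 note: MM1S multiple myeloma cell line; test concentration not given here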
[4] = biological target: Dihydroorotate dehydrogenase (quinone), mitochondrial (Plasmodium falciparum (isolate 3D7)) (UniProt Q08210); assay: PfDHODH enzyme inhibitors, primary screen, biochemical, C-terminal His tag, absorbance 600 nm (AID 1175); details: DCIP absorbance 600 nm, higher = more signal, called active from +8 up or from −8 down;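 note: recombinant parasite enzyme with a five histidine tag at its C terminus; test concentration not given here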
Dihydroorotate dehydrogenase (quinone), mitochondrial (Plasmodium falciparum (isolate 3D7)), sequence (Q08210 whole entry, looked up): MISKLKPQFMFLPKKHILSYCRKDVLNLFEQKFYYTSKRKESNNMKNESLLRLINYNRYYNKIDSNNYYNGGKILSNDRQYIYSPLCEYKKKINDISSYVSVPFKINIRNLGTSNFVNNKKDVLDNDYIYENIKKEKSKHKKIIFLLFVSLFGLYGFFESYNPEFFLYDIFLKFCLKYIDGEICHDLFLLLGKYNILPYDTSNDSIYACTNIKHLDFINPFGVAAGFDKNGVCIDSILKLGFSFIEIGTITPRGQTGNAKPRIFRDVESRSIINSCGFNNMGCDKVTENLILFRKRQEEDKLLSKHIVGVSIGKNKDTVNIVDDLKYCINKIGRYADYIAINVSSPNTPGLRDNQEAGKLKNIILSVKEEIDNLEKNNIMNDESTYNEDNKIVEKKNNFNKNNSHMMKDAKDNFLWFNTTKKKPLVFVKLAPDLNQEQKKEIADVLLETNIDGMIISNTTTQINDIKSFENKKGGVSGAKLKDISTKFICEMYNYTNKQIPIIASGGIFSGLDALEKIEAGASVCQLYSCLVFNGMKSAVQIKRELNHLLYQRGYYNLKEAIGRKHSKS

[5] = P. aeruginosa biofilm formation inhibitors, primary screen, strain PAO1, LB-PBS medium, absorbance 600 nm (AID 1176); note: test concentration not given here; details: P. aeruginosa PAO1 growth/biofilm, A600, 12 h; higher = more signal
[6] = S. cerevisiae RM11-1a growth modifiers, primary screen, strain RM11-1a, OD600, basal, 24 h (AID 1177); details: OD600, 24 h, higher = more signal, called active from +8 up or from −8 down;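 note: cultures grown under basal conditions with no added stressor; test concentration not given here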
[7] = E. coli acrAB mutant growth effects, primary screen, E. coli filamentation inducers, strain DRC39, OD650, 24 h (AID 1178); details: higher = more signal, called active from +8 up or from −8 down;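 note: growth measured as culture turbidity by optical density at 650 nm; test concentration not given here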
[8] = E. coli acrAB mutant growth effects, primary screen, E. coli filamentation inducers, strain DRC39, OD650, 48 h (AID 1179);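 note: screen aims at cell division blockers that make cells filament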; details: E. coli DRC39 delta-acrAB growth, higher = more signal, called active from +8 up or from −8 down
[9] = RPMI8226 myeloma cell viability, profiling panel, resazurin fluorescence, basal, 24 h, PK04 Diversity Set (AID 1180); details: higher = more signal;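 note: RPMI8826 multiple myeloma cell line at 5000 cells per well; test concentration not given here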
[10] = biological target: E3 ubiquitin-protein ligase XIAP (Homo sapiens) (UniProt P98170); assay: XIAP binders, primary screen, biophysical, small-molecule microarray, fluorescence 635 nm (AID 1181); details: small-molecule microarray binding, higher = more signal;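 note: score merges 667 nm emission and signal to noise over triplicate slides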
E3 ubiquitin-protein ligase XIAP (Homo sapiens), sequence (P98170 whole entry, looked up): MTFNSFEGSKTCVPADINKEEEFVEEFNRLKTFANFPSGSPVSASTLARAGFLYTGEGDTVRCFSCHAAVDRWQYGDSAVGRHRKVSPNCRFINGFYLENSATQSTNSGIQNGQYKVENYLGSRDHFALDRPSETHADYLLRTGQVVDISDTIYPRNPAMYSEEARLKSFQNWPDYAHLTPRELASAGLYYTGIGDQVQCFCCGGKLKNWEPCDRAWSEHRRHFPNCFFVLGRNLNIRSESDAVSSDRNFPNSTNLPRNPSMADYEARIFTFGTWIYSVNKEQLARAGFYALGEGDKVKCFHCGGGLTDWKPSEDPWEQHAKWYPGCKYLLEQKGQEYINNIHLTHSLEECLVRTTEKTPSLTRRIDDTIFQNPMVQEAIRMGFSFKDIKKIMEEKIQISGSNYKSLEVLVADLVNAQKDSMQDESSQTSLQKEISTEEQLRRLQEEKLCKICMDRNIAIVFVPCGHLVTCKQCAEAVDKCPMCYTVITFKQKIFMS

SMILES: C=CCN(C(=O)C(c1cccs1)N(C(=O)/C=C\C(=O)O)c1ccc(CCO)cc1)C(C)(C)C (stereo not given)
- z-score [1]: -0.388 and -0.35
- z-score [2]: -2.06 (inactive) and -0.483 (inactive)
- z-score [3]: 0.448 (inactive) and 0.224 (inactive)
- composite z-score [4]: -2.45 (inactive) and -0.818 (inactive)
- z-score [5]: 0.289 (inactive) and -0.332 (inactive)
- z-score [6]: -0.0345 (inactive) and -0.122 (inactive)
- z-score [7]: 0.592 (inactive) and -0.113 (inactive)
- z-score [8]: 0.864 (inactive) and 0.356 (inactive)
- z-score [9]: 0.0456 and 0.0755
- composite z-score [10]: -0.232 and -0.145

SMILES: C=CCN(CCCC)C(=O)C1N(c2c(Cl)cccc2CO)C(=O)C2C(C(=O)O)C3C=CC21O3 (stereo not given)
- z-score [1]: -0.757 and -0.248
- z-score [2]: 0.187 (inactive) and -0.602 (inactive)
- z-score [3]: -1.9 (inactive) and -0.645 (inactive)
- composite z-score [4]: 0.82 (inactive) and -0.536 (inactive)
- z-score [5]: -0.261 (inactive) and 0.497 (inactive)
- z-score [6]: 0.561 (inactive) and 0.143 (inactive)
- z-score [7]: -0.964 (inactive) and 0.22 (inactive)
- z-score [8]: -0.881 (inactive) and -0.0006 (inactive)
- z-score [9]: -0.813 and -0.285
- composite z-score [10]: -0.0599 and 0.425

SMILES: CCCC[C@@H]1CN2[C@@H](CC[C@@H](C)[C@@H]2c2ccc(Br)cc2)C(=O)O1
- z-score [1]: -0.175 and 0.523
- z-score [2]: -1.57 (inactive) and -1.39 (inactive)
- z-score [3]: 0.0509 (inactive) and 0.231 (inactive)
- composite z-score [4]: 0.466 (inactive) and -0.248 (inactive)
- z-score [5]: -0.221 (inactive) and -0.175 (inactive)
- z-score [6]: 0.229 (inactive) and -0.0641 (inactive)
- z-score [7]: 0.777 (inactive) and 0.606 (inactive)
- z-score [8]: 0.535 (inactive) and -1.07 (inactive)
- z-score [9]: 0.387 and 0.756
- composite z-score [10]: 0.0537 and -0.185

SMILES: C=C[C@@H](C)[C@@H](O)c1ccc(OCCO)cc1
- z-score [1]: 0.162 and 0.223
- z-score [2]: -3.96 (inactive) and -2.81 (inactive)
- z-score [3]: -0.435 (inactive) and 0.286 (inactive)
- composite z-score [4]: 0.0788 (inactive) and -1.03 (inactive)
- z-score [5]: 0.331 (inactive) and 0.838 (inactive)
- z-score [6]: 0.909 (inactive) and 1.21 (inactive)
- z-score [7]: 1.12 (inactive) and 0.982 (inactive)
- z-score [8]: 0.795 (inactive) and 1.13 (inactive)
- z-score [9]: -0.112 and 0.616
- composite z-score [10]: 0.103 and -0.15

SMILES: COC(=O)[C@@]1(Cc2ccc(F)cc2)[C@H]2c3cc(C(=O)N4CCCC4)n(Cc4c(CO)[nH]cc(C)c4=O)c3C[C@H]2CN1C(=O)c1ccccc1
- z-score [1]: -0.605 and 1.06
- z-score [2]: 1.61 (inactive) and 2.35 (inactive)
- z-score [3]: -1.14 (inactive) and -0.131 (inactive)
- composite z-score [4]: 0.0634 (inactive) and 0.524 (inactive)
- z-score [5]: 1.38 (inactive) and 0.895 (inactive)
- z-score [6]: 1.33 (inactive) and 1.72 (inactive)
- z-score [7]: -0.573 (inactive) and -0.476 (inactive)
- z-score [8]: -0.104 (inactive) and -0.339 (inactive)
- z-score [9]: -1.14 and -1.39
- composite z-score [10]: 0.221 and 0.0726

SMILES: CC(C)=CCCC(C)=CCON=C1C[C@@H](O)[C@@H](O)[C@@H]2[C@@H]3C(=O)N([C@@H](C)c4ccccc4)C(=O)[C@@H]3CC[C@H]12
- z-score [1]: -1.03
- z-score [2]: -3.41 (inactive)
- z-score [3]: -0.339 (inactive)
- composite z-score [4]: -1.48 (inactive)
- z-score [5]: 0.365 (inactive)
- z-score [6]: -2.18 (inactive)
- z-score [7]: -1 (inactive)
- z-score [8]: -0.666 (inactive)
- z-score [9]: -0.637
- composite z-score [10]: 0.104

SMILES: CO[C@H]1COC(=O)CC=C[C@H](C)[C@H](OC)COC(=O)[C@@H](C)COC(=O)CC=C[C@@H]1C
- z-score [1]: 0.492 and 0.464
- z-score [2]: -0.415 (inactive) and -1.07 (inactive)
- z-score [3]: 0.429 (inactive) and 0.802 (inactive)
- composite z-score [4]: 0.175 (inactive) and 0.55 (inactive)
- z-score [5]: -0.519 (inactive) and -0.118 (inactive)
- z-score [6]: -0.436 (inactive) and -0.638 (inactive)
- z-score [7]: 0.945 (inactive) and 1.12 (inactive)
- z-score [8]: 0.658 (inactive) and 1.09 (inactive)
- z-score [9]: 0.168 and 0.365
- composite z-score [10]: 0.0256 and -0.202

SMILES: C=CCN(Cc1ccccc1)C(=O)C1N(c2c(Cl)cccc2CO)C(=O)C2C(C(=O)O)C3C=CC21O3 (stereo not given)
- z-score [1]: 0.753 and -0.367
- z-score [2]: -2.14 (inactive) and -0.245 (inactive)
- z-score [3]: 1.33 (inactive) and -0.324 (inactive)
- composite z-score [4]: -0.33 (inactive) and 0.994 (inactive)
- z-score [5]: -0.236 (inactive) and -0.329 (inactive)
- z-score [6]: -3.44 (inactive) and 0.92 (inactive)
- z-score [7]: 2.24 (inactive) and -0.745 (inactive)
- z-score [8]: 2.55 (inactive) and -0.89 (inactive)
- z-score [9]: 0.565 and -0.662
- composite z-score [10]: 0.0379 and -0.051

SMILES: CCN1C(=O)[C@H]2[C@H]3[C@H](O)[C@H](O)CC(=NOC)[C@@H]3CC[C@H]2C1=O
- z-score [1]: 0.146
- z-score [2]: -1.88 (inactive)
- z-score [3]: 0.0831 (inactive)
- composite z-score [4]: -0.581 (inactive)
- z-score [5]: 0.924 (inactive)
- z-score [6]: -0.458 (inactive)
- z-score [7]: 0.759 (inactive)
- z-score [8]: 0.953 (inactive)
- z-score [9]: 0.0325
- composite z-score [10]: 0.487
